Compound activity (PubChem)
Rows were chosen to be rich in hits. Some 27% of all compounds tested hit in one or more screens of this group.
Cav3 T inh = human Cav3.2 channel inhibition, primary screen; O95180; Cav3.2-expressing cells, Fluo-4 calcium fluorescence FDSS; active compounds read low; B-score at 10 µM; hit rate 4% among 100,000;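 active = single-dose well whose peak fluorescence ratio is a statistical outlier from its plate by either plate-standardised score or position-corrected B-score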
Target sequence (O95180 whole entry, looked up): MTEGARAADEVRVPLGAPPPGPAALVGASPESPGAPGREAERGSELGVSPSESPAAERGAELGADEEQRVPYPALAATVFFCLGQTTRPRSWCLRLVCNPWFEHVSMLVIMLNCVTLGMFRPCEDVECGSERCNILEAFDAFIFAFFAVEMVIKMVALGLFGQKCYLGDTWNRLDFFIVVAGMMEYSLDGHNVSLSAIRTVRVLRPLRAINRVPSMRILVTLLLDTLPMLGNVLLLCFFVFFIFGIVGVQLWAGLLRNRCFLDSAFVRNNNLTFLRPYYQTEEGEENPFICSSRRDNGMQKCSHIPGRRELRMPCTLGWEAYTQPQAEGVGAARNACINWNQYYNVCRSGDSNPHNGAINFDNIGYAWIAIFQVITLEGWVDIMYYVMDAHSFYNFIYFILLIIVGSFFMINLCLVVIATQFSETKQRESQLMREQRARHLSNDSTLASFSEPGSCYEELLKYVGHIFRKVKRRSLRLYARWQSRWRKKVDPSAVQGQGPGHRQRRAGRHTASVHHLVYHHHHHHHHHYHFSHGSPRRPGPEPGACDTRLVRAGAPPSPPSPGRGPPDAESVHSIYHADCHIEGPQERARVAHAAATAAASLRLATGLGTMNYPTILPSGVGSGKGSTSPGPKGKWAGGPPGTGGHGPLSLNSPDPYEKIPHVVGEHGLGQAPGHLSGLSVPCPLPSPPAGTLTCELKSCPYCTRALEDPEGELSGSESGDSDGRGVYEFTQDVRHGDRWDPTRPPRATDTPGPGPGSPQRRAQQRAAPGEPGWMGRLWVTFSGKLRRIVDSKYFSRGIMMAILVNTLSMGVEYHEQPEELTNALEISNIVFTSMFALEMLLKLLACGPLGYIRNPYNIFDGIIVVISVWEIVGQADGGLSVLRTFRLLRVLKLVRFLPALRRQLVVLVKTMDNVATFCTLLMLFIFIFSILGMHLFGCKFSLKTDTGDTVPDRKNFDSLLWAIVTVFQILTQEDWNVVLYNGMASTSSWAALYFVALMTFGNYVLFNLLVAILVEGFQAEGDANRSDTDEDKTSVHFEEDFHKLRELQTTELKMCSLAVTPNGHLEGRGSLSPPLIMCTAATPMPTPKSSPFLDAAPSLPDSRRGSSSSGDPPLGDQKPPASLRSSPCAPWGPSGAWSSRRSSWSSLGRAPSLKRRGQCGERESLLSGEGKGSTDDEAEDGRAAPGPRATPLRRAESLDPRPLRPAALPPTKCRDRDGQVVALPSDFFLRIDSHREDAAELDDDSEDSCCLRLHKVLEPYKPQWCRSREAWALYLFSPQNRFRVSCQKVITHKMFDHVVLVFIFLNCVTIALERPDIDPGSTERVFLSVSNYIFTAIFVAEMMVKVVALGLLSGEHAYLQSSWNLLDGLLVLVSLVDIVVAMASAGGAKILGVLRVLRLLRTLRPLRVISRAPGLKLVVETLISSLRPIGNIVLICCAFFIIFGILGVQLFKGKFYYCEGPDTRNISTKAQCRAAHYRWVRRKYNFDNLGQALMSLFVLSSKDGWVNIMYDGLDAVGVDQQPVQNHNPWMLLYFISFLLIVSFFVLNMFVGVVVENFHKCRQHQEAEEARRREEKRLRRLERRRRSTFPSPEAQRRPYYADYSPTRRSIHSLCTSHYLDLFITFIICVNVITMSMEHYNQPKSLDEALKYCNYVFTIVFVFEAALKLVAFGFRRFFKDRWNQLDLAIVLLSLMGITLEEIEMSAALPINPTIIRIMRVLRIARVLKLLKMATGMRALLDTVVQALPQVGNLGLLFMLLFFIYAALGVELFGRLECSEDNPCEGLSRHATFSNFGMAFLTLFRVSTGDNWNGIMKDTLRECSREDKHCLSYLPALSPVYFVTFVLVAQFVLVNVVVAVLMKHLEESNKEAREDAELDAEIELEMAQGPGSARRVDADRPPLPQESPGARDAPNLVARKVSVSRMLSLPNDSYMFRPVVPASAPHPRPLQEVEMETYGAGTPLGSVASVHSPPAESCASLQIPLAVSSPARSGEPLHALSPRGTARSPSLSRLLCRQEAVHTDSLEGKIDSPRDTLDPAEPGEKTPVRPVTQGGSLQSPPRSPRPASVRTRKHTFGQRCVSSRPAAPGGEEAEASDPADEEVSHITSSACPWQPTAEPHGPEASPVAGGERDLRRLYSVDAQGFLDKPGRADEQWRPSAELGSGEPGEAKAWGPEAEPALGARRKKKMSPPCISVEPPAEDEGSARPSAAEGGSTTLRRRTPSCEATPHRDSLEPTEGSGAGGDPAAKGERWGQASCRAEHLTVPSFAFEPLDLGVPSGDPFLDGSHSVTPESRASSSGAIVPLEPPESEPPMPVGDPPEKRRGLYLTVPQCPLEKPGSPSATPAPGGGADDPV
CYP2C19 activ = increases human CYP2C19 enzyme activity. activation factor at 5 µM. P33261. recombinant CYP2C19, luciferin-H EGE luminescence; active compounds read high; 0 = fully inhibited enzyme, 1 = untreated enzyme. 96,000 tested, under 10 active;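 active = activation factor of at least 2 at 5 µM in the primary screen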;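 also: 0 = wells with 2.5 mM tranylcypromine and 1 = vehicle-only wells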
CYP2C9 activ = CYP2C9 (human) activation. hit rate 1.4% among 96,000. activation factor at 5 µM. recombinant CYP2C9, luciferin-H conversion, luminescence; active compounds read high; factor 1 = untreated enzyme, 0 = blocked. P11712. AID 1024;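 active = activation factor of 2 or more for CYP2C9 at a 5 µM dose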;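 also: 0 = sulfaphenazole-blocked wells and 1 = vehicle-only wells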
CYP2C19 inh = inhibitors of human CYP2C19; P33261; AID 778; inhibition, % at 5 µM; hit rate 21% among 96,000; CYP2C19 Supersomes, luciferin-H EGE luminescence, 30 min;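 active = CYP2C19 inhibition above a set limit at 5 µM in the primary screen, cut at about 50% in these data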;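 also: plate controls were negative control wells for no effect and 2.5 mM tranylcypromine positive control for full effect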
CYP2C9 inh = blocks human cytochrome P450 2C9; AID 777; inhibition, % at 5 µM; CYP2C9 Supersomes, luciferin-H conversion, luminescence; hit rate 20% among 96,000; P11712;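 active = blocking of liver enzyme CYP2C9 beyond about 50% at 5 µM, limit read from the data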
An asterisk follows results filed as active.

How did COc1ccccc1-c1nc(-c2cccc(C)c2)no1 do in these assays?
Cav3 T inh: 0.29; CYP2C19 activ: 0.5; CYP2C9 activ: 1.2; CYP2C19 inh: 49; CYP2C9 inh: -17

What do the screens show for `Cn1c(-c2ccc(F)cc2)cnc1NCc1ccc(C#N)cc1`?
Cav3 T inh: 0.95; CYP2C19 activ: 0.4; CYP2C9 activ: 0.4; CYP2C19 inh: 64*; CYP2C9 inh: 57*

What do the screens show for `NC(=O)CSc1oc(-c2ccc(F)cc2)nc1S(=O)(=O)c1ccccc1`?
Cav3 T inh: 0.34; CYP2C19 activ: 0.1; CYP2C9 activ: 0.6; CYP2C19 inh: 85*; CYP2C9 inh: 38

What do the screens show for `COc1ccc(OC)c(NC(=O)COc2ccc(S(=O)(=O)NC(C)C)cc2)c1`?
Cav3 T inh: 0.96; CYP2C19 activ: 0.5; CYP2C9 activ: 0.6; CYP2C19 inh: 46; CYP2C9 inh: 44

How did CC1=CN2C(=NC(=O)CC2(C)C(=O)N(CC(=O)NC2CCCC2)c2ccccc2C)C=C1 (centres undefined) do in these assays?
Cav3 T inh: -0.23

How did Cc1ccc(N(CC(=O)NCc2ccc(F)cc2)S(=O)(=O)c2cccs2)cc1 do in these assays?
Cav3 T inh: -1.6; CYP2C19 activ: 0; CYP2C9 activ: 0.4; CYP2C19 inh: 99*; CYP2C9 inh: 63*

What do the screens show for `O=C(c1sc2ccccc2c1Cl)N(Cc1cccs1)C1CCS(=O)(=O)C1` (centres undefined)?
Cav3 T inh: -7.8*; CYP2C19 activ: 0.5; CYP2C9 activ: 0.5; CYP2C19 inh: 45; CYP2C9 inh: 53*

What do the screens show for `O=C1c2ccccc2C(=O)N1CC1c2ccccc2CCN1C(=O)C1CCCCC1` (centres undefined)?
Cav3 T inh: -2.5; CYP2C19 activ: 0.3; CYP2C9 activ: 0.7; CYP2C19 inh: 73*; CYP2C9 inh: 27

What do the screens show for `O=C(CN(c1ccc(F)cc1)S(=O)(=O)c1ccc2c(c1)OCCO2)NCc1ccncc1`?
Cav3 T inh: 1.7; CYP2C19 activ: 0.1; CYP2C9 activ: 0.3; CYP2C19 inh: 90*; CYP2C9 inh: 73*

What do the screens show for `O=C(CCCNS(=O)(=O)c1ccccc1)NCc1ccco1`?
Cav3 T inh: -0.26; CYP2C19 activ: 1.1; CYP2C9 activ: 1.2; CYP2C19 inh: -13; CYP2C9 inh: -18

Results for Cc1ccc(C(=O)C(OC(=O)CN2C(=O)c3ccccc3C2=O)c2ccccc2)cc1 (centres undefined) ?
Cav3 T inh: -5.9*; CYP2C19 activ: 0.6; CYP2C9 activ: 0.8; CYP2C19 inh: 44; CYP2C9 inh: 18

Results for CC1CCCN(c2nc3c(c(=O)[nH]c(=O)n3C)n2CCCc2ccccc2)C1 (centres undefined) ?
Cav3 T inh: -5.6*; CYP2C19 activ: 0.8; CYP2C9 activ: 0.4; CYP2C19 inh: 21; CYP2C9 inh: 62*

How did Cc1cc(-c2cccnc2)c(C#N)c(SCc2cccc(F)c2)n1 do in these assays?
Cav3 T inh: 0.08; CYP2C19 activ: 0.3; CYP2C9 activ: 1.8; CYP2C19 inh: 69*; CYP2C9 inh: -79

Results for COC(=O)C1(O)CC(CC(C)C)=NN1C(=O)c1ccccc1 (centres undefined) ?
Cav3 T inh: 0.55; CYP2C19 activ: 0.8; CYP2C9 activ: 0.9; CYP2C19 inh: 17; CYP2C9 inh: 7

How did Cc1ccccc1NC(=S)NC1CC2CCC(C1)N2Cc1ccco1 (centres undefined) do in these assays?
Cav3 T inh: 0.087; CYP2C19 activ: 1.1; CYP2C9 activ: 1.1; CYP2C19 inh: -8; CYP2C9 inh: -6

How did CCn1c2ccccc2c2cc(NC(=O)c3ccco3)ccc21 do in these assays?
Cav3 T inh: -1.1; CYP2C19 activ: 0.5; CYP2C9 activ: 1.4; CYP2C19 inh: 45; CYP2C9 inh: -40

What do the screens show for `COc1ccc(N(CC(=O)NN=C2CCCC2)S(=O)(=O)c2ccccc2)cc1`?
Cav3 T inh: 0.93; CYP2C19 activ: 0.5; CYP2C9 activ: 0.8; CYP2C19 inh: 51*; CYP2C9 inh: 21

How did O=C1CCCc2sccc2N1 do in these assays?
Cav3 T inh: 0.12; CYP2C19 activ: 1; CYP2C9 activ: 1; CYP2C19 inh: 5; CYP2C9 inh: -1

Results for Cc1ccc(NC(=O)CSCC(=O)N2c3ccccc3CCc3ccccc32)cc1 ?
Cav3 T inh: -4.9*; CYP2C19 activ: 0.5; CYP2C9 activ: 0.4; CYP2C19 inh: 54*; CYP2C9 inh: 63*

What do the screens show for `CSc1nncn1/N=C/c1cc(Cl)ccc1F`?
Cav3 T inh: 0.098; CYP2C19 activ: 0.9; CYP2C9 activ: 0.8; CYP2C19 inh: 11; CYP2C9 inh: 18

How did O=C(NCc1ccco1)c1ccc(CS(=O)(=O)c2cccc(C(F)(F)F)c2)o1 do in these assays?
Cav3 T inh: 0.52; CYP2C19 activ: 0.7; CYP2C9 activ: 1; CYP2C19 inh: 33; CYP2C9 inh: 2

What do the screens show for `COc1ccccc1CN(CC(=O)NCc1ccc2c(c1)OCO2)C(=O)c1ccc2c(c1)OCCO2`?
Cav3 T inh: -3.5

Results for Cc1oc(C(=O)O)cc1CSc1nnc(-c2ccccc2)n1C ?
Cav3 T inh: 1.1; CYP2C19 activ: 1.2; CYP2C9 activ: 0.7; CYP2C19 inh: -16; CYP2C9 inh: 29

How did O=C(Nn1cnnc1)c1ccc(F)c(S(=O)(=O)N2CCCCC2)c1 do in these assays?
Cav3 T inh: 0.044; CYP2C19 activ: 0; CYP2C9 activ: 0.3; CYP2C19 inh: 99*; CYP2C9 inh: 72*

Results for COc1ccc(S(=O)(=O)N2CCCCC2)cc1 ?
Cav3 T inh: -0.77; CYP2C19 activ: 0.7; CYP2C9 activ: 1.4; CYP2C19 inh: 28; CYP2C9 inh: -41

Results for CCOC(=O)c1ccc(NC(=O)NS(=O)(=O)c2ccc(C)cc2)cc1 ?
CYP2C19 activ: 0.9; CYP2C9 activ: 0.9; CYP2C19 inh: 12; CYP2C9 inh: 12

Results for CN(CC(=O)NCc1ccc2c(c1)OCO2)S(=O)(=O)c1ccc(Br)s1 ?
CYP2C19 activ: 0.3; CYP2C9 activ: 0.1; CYP2C19 inh: 70*; CYP2C9 inh: 89*

How did CSc1nc(C)cc(OCCNS(=O)(=O)c2cc(C)ccc2C)n1 do in these assays?
Cav3 T inh: -0.057; CYP2C19 activ: 0.6; CYP2C9 activ: 0.5; CYP2C19 inh: 40; CYP2C9 inh: 46

Results for N=c1sccn1CC(=O)Nc1cc(Cl)ccc1Oc1ccccc1 ?
Cav3 T inh: -4.2; CYP2C19 activ: 0.8; CYP2C9 activ: 0.9; CYP2C19 inh: 19; CYP2C9 inh: 10

Results for C=CCOC(=O)C1=C(C)OC(N)=C(C#N)C1c1ccoc1 (centres undefined) ?
Cav3 T inh: -0.18; CYP2C19 activ: 0.2; CYP2C9 activ: 0.7; CYP2C19 inh: 82*; CYP2C9 inh: 34

How did COc1ccc(OCCCC(=O)Nc2nncs2)cc1 do in these assays?
Cav3 T inh: -0.027
